From the supplement of paper PMC5407854, “Inhibitor of ppGalNAc-T3-mediated O-glycosylation blocks cancer cell invasiveness and lowers FGF23 levels” (eLife, 2017)
Whole data set: some 1,700 compounds, median “T2 sensor activation Q score (MG/GFP ratio z-score vs DMSO controls)” near 0.3, cut for the highest 2% near 1.9. Many of the other results were omitted from the sample, so the highest values are more common in it than they were.

system: ppGalNAc-T2 sensor; experiment: T2 sensor activation Q score (MG/GFP ratio z-score vs DMSO controls) (SD units); higher = more sensor activation (inhibition of ppGalNAc-T2 glycosylation); settings: HEK293 sensor cells; 10 µM; 6 h
Method: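 Cells were treated with compound at 10 uM for 6 h, then MG/GFP ratio was read by flow cytometry (10,000 cells per well, duplicate wells). Q = (R - R_neg)/SD_neg relative to DMSO vehicle controls; the signal rises when the glycosyltransferase is inhibited.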

| Compound | T2 sensor activation Q score |
| --- | --- |
| CN1CCC(c2c[nH]c3ccccc23)C1 (stereo not given) | 0.5 |
| CC(C)CC(NC=O)C(=O)O.COc1cc2c(cc1OC)C13CCN4CC5=CCOC6CC(=O)N2C1C6C5CC43 (stereo not given) | 1.3 |
| NCCCNCCSP(=O)(O)O | -0.45 |
| C=CCN1CCC23c4c5ccc(O)c4OC2C(=O)CCC3(O)C1C5 (stereo not given) | 2.2 |
| COc1ccc2c(c1O)[C@]13CCN(C)[C@H](C2)[C@@H]1CCC(=O)C3 | -0.1 |
| Cc1ccccc1-n1c(C=Cc2ccccn2)nc2ccccc2c1=O | -1 |
| CCCC(=O)N(C)C1=Nc2ccc(Cl)cc2C(c2ccccc2)=[N+]([O-])C1 | 0 |
| CCC(N)Cc1c[nH]c2ccccc12 (stereo not given) | 1.2 |
| OCC1CN1C1CCCCC1 (stereo not given) | 2.1 |
| O=C1/C(=C\c2ccccc2)C2OCC=C3CN4CCC56c7ccccc7N1C5C2C3CC46 (stereo not given) | 0.15 |
| COC[C@H]1OC(=O)c2coc3c2[C@@]1(C)C1=C(C3=O)[C@@H]2CCC(=O)[C@@]2(C)C[C@H]1OC(C)=O | 2.1 |
| O=C1C[C@@H]2OCC=C3C[N+]4([O-])CC[C@]56c7ccccc7N1[C@H]5[C@H]2[C@H]3C[C@@H]64 (stereo not given in full) | 1.95 |
| O=C1N[C@H]2[C@H](O)[C@H](O)[C@@H](O)[C@H](O)[C@@H]2c2cc3c(c(O)c21)OCO3 | 2.6 |
| CC1CC(C)OP(=O)(OCCC#N)O1 (stereo not given) | 0.35 |
| CC(Cc1ccccc1)NC(N)=O (stereo not given) | 1.8 |
| Cn1cnc([N+](=O)[O-])c1N=C(N)N | 2.2 |
| Cc1c(CCN)ccc2c1[nH]c1ccccc12 | 0.7 |
| Cn1cnc([N+](=O)[O-])c1Sc1n[nH]c(N)n1 | 1.8 |

| Compound | T2 sensor activation Q score |
| --- | --- |
| C=Cc1cc(OC)c2c(c1)c(=O)oc1c2cc(OC)c2c(O)ccc(C3OC(C)C(O)C(C)(O)C3O)c21 (stereo not given) | -0.15 |
| COc1ccc2c(c1)C13CCN(C)C(C2)C1CCC1(C3)OCCO1 (stereo not given) | 2 |
| CN1CCN(c2ccc([N+](=O)[O-])c3no[n+]([O-])c23)CC1 | 0.1 |
| CC12CCC3C(CC=C4CC(O)CCC43C)C1C/C(=C\N1CCCC1)C2=O (stereo not given) | 0.15 |
| O=C1N(c2nncs2)CCN1[N+](=O)[O-] | 1.2 |
| COc1cc2c(cc1O)C[C@H]1c3c(cc(O)c(OC)c3-2)CCN1C | 0.75 |
| Cc1c(C(=O)c2ccccc2)c2ccccc2n1C | 1.75 |
| CC12CCC3C(CCC4Cc5[nH]c6ccccc6c5CC43C)C1CCC2O (stereo not given) | 0.65 |
| c1cc(C2N3CCCN2CC3)ccn1 (stereo not given) | -0.3 |
| O=P(Oc1ccccc1)(Oc1ccccc1)c1ccccc1 | -3.1 |
| CN1CCN(c2nc(N)c(Br)c(Cl)n2)CC1 | 0.8 |
| NN=C1C(Cl)=C(Cl)C(Cl)=C1Cl | -0.35 |
| O=C1CCC2(O)[C@@H]3Cc4ccc(O)c5c4[C@]2(CCN3Cc2ccoc2)C1O5 (stereo not given in full) | 0.3 |
| Cc1ncc([N+](=O)[O-])n1CCOC(N)=O | -0.85 |
| CCC(C)c1cnc(CC(C)C)c(=O)n1O (stereo not given) | -0.75 |
| COc1ccc(CCNC2(C#N)CCCCC2)cc1OC | -0.65 |
| CC12CCC3c4ccc(OC(=O)N(CCCl)CCCl)cc4CCC3C1CCC2O (stereo not given) | -0.35 |
